# Test results published in PubChem BioAssay (EPA / NIEHS).
# The source made the active and inactive calls. How the source made its calls: active means hit-call score of the fitted dose curve at least 0.9, where 1 is the maximum; inactive means score below 0.9. Peptide text beside a SMILES is read from it.
# Assay: CCTE_Shafer_MEA_acute_interburst_interval_mean: CCTE's Neural Acute Assay for Mean Interburst Interval, Shafer Lab (AID 2284016);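 further: percent change of mean interburst interval versus each well's own pre-dose baseline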
# Experimental: CCTE_Shafer_MEA_acute assay is conducted using Axion Biosystems 48 well microelectrode array (MEA) plates and Maestro recording system. Each well of the MEA plate contains a grid of 16 microelectrodes embedded in the culture surface. Electrically active cells, such as neurons, can be cultured over the electrodes, and electrical activity in these cells can be recorded extracellularly. The spontaneous firing of neurons is captured from each electrode on a microsecond timescale providing both temporally and spatially precise data. […] The CCTE_Shafer_MEA_acute assay uses primary cultures of rat cortical neurons. As these cultures mature over time, neural networks develop functional activity and form cohesive networks in which electrical activity can be highly coordinated. Baseline 40-minute recordings are made on days post-plating 13 or 15, followed by a secondary 40-minute recording after chemical exposure.CCTE_Shafer_MEA_acute_interburst_interval_mean is a component of the CCTE_Shafer_MEA_acute assay. It measures the average time between the start of consecutive single-electrode bursts (temporally-clustered groups of action potential firing) during a recording in a microelectrode array (MEA) using Axion Biosystems Maestro 768 channel amplifier with the AxIS adaptive spike detector. The recordings before and after chemical treatment are used to calculate a percent change in the mean inter-burst interval in each well.Data from the assay component CCTE_Shafer_MEA_acute_interburst_interval_mean was analyzed into 1 assay endpoint. This assay endpoint, CCTE_Shafer_MEA_acute_interburst_interval_mean, was analyzed in the negative analysis fitting direction relative to DMSO as the negative control and baseline of activity. Using a type of functional reporter, gain or loss-of-signal activity can be used to understand electrical activity.
# Spontaneous activity in the cortical cultures was recorded using an Axion Biosystems Maestro 768 channel amplifier and Axion Integrated Studios (AxIS) v1.8 (or later) software. The amplifier recorded from all channels simultaneously (gain = 1200 x; sampling rate = 12.5 kHz/channel): raw signals were filtered with a Butterworth band-pass filter (300-5000 Hz), which filters out slower local field potentials leaving only fast potentials, i.e., "spikes", arising from extracellular currents associated with action potentials (Pine 2006; Wheeler and Nam 2011). On-line spike detection of filtered signals was conducted with the AxIS adaptive spike detector, using a threshold of 8x the root mean squared (rms) noise on each channel. Any electrodes with rms noise levels greater than 5 uV were grounded (e.g., no data were recorded). Once grounded, an electrode was grounded for the duration of the experiment. All recordings were conducted at 37 C. Wells were deemed usable if on the day of the exposure >/= 10 electrodes were active (defined as >/= 5 spikes/min). On DIV 13 or 15, a minimum of three wells from one cortical culture preparation were treated with each compound (0.03-40 uM). Prior to recording baseline activity, each mwMEA plate was placed in the Maestro at 37 C and allowed to sit for 20 min while firing rates stabilized. Baseline activity (40 min) was recorded before the addition of each compound. An additional 40 min of spontaneous activity was recorded in the presence of each compound. Changes in network parameters relative to baseline were assessed following compound treatment.
SMILES,outcome,AC50
CC1(C)CC(O)CC(C)(C)N1[O],inactive,
C1CNCCN1,inactive,
Cc1c(C(=O)c2c[nH]n(C)c2=O)ccc(S(C)(=O)=O)c1C1=NOCC1,inactive,
COC(=O)[C@H](Cc1ccccc1)NC(=O)[C@@H](N)CC(=O)O (H-Asp-Phe-OMe),inactive,
Nc1nc(N)nc(-c2ccccc2)n1,inactive,
CCCCCCCCCCCC(=O)N(C)CC(=O)O,,22.8 µM (active)
c1ccc(Nc2cccc3ccccc23)cc1,,11.7 µM (active)
Nc1cccc(N)n1,inactive,
CCCC(C)C(=O)OCC (stereo not drawn),inactive,
CC/C=C\CCOC(=O)c1ccccc1O,,15 µM (active)
CC(C)C(=O)OCCc1ccccc1,inactive,
CC(CCC(=O)O)(c1ccc(O)cc1)c1ccc(O)cc1,inactive,
Oc1ccccc1Cc1ccccc1O,,0.1 µM (active)
